An excerpt weighted towards active compounds, which were near 0.52% of everything screened.
Vif-A3G inh – qHTS for Inhibitors of Vif-A3G Interactions: qHTS; DNA dC->dU-editing enzyme APOBEC-3G (Homo sapiens), Q9HC16; HeLa A3G-eYFP + Vif (tagged APOBEC3G with the HIV-1 protein that degrades it), YFP fluorescence, overnight; Potency, µM (doses to about 46.1 µM), without a hit: at the highest dose activity, negative = active, actives largely listed as inhibitors; actives 0.076% (n = 410,000); note: % is set by controls: 0 for no effect and ±100 for the full control effect; nearly all actives have a fitted effect of over 60% in size
Target sequence (Q9HC16 whole entry, looked up): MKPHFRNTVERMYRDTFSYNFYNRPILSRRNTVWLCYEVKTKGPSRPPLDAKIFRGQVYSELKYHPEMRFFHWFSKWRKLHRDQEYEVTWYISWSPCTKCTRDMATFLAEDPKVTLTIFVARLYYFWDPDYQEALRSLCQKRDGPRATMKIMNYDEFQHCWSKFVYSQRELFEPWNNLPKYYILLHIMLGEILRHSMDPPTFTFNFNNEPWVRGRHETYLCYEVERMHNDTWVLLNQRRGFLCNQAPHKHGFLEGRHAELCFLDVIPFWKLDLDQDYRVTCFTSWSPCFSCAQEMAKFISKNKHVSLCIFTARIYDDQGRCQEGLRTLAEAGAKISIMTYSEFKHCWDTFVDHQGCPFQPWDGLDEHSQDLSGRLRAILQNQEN
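HeLa cells stably expressing Vif and C-terminally eYFP-tagged A3G, seeded overnight at 37 deg C, then exposed to compound by pintool overnight at 37 deg C. Rise in yellow fluorescence (Ex 488/Em 500-530, Acumen) marks blocked Vif-driven A3G degradation.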
PINK1 expr mod – A Quantitative High throughput Screen to Identify Chemical Modulators of PINK1 Expression; actives 0.2% (n = 410,000); Potency, µM (top dose mostly 76.6 µM), without a hit: at the top dose activation (PINK1 increase), actives largely listed as activators; PINK1 immunofluorescence, high-content cytometry, 24 h; active = well fitted activation curve with a large enough effect; inconclusive = small, poorly fitted or top-dose-only effect; cell line not stated here; note: % of control where 0% means no effect; nearly all actives have a fitted effect of over 65% in size
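Decision-based qHTS: stable cells, 24 h exposure to five compound concentrations, CCCP as control. Fixed cells stained for PINK1 plus nuclear, mitochondrial and cell markers, cytometer read.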
Vif-A3F inh – qHTS for Inhibitors of Vif-A3F Interactions: qHTS; HeLa A3F-eYFP + Vif (tagged APOBEC3F with the HIV-1 protein that degrades it), YFP fluorescence increase; Potency, µM (top dose mostly 46.1 µM), without a hit: at the highest dose activity, negative = active; actives 0.2% (n = 390,000); AID 602313, 2012; note: % of control where 0% means no effect; nearly all actives have a fitted effect of over 65% in size
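HeLa cells stably expressing A3F-eYFP plus Vif, plated and incubated overnight at 37 deg C, then exposed to compounds overnight at 37 deg C. Blocked degradation read as raised yellow fluorescence (Ex 488/Em 500-530).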
Epigenetic reg – Quantitative High-Throughput Screen for Regulators of Epigenetic Control; Potency, µM (series often up to 53.9 µM), for the others: at the top dose GFP activation, usual class: activators; actives 0.2% (n = 280,000); murine LDR cells, GFP reporter derepression, 30 h; note: % of control where 0% means no effect; nearly all actives have a fitted effect of over 60% in size
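Murine LDR cells carrying a silenced, genomically integrated CMV-driven GFP reporter were exposed to compound for 30 hours at 37 C. After PBS washes, GFP-positive cells (20–120 um objects) were counted by laser-scanning microplate cytometry.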
An asterisk follows results filed as active; ? = inconclusive; · = no result shown; [ ] = another dose, or the depositor's remark. Unless noted, calls come from the whole dose curve; as a rule, active = well fitted curve in the direction sought with a large enough effect; inconclusive = small, poorly fitted or top-dose-only effect, or another doubt; inactive = no such curve, though single readings can be large; an effect the other way counts as inactive or inconclusive. Potency is the fitted concentration of half-maximal effect.

SMILES | Vif-A3G inh | PINK1 expr mod | Vif-A3F inh | Epigenetic reg
CC1=C/C(=N\NC(=S)NCc2ccccc2)CC1 | -1% | 0% | ? | 13µM*
CCOc1ccccc1Nc1nnc(-c2cc3cc(OC)ccc3oc2=O)s1 | -16% | 5% | 7.1µM* | 18µM*
CC(=O)O[C@]1(C(C)=O)CC[C@H]2[C@@H]3C[C@H](C)C4=CC(=O)CC[C@]4(C)[C@H]3CC[C@@]21C | 1% | 32µM* | -3% | -2%
CC(C=NNc1ccc([N+](=O)[O-])cn1)=Cc1ccccc1 | 0% | 28µM* | ? | ·
Cn1ccnc1Sc1nc2ccccc2nc1NS(=O)(=O)c1ccccc1 | -13% | -2%[38.3 µM] | 25µM* | 7%
CCSC1=NSC2=NC(=O)/C(=C\c3coc4ccccc4c3=O)C(=N)N12 | ? | 21% | 25µM* | 2%
CCC1CN(CCNC(=O)c2cn3cc(C)ccc3n2)Cc2cc(OC)ccc2O1 (stereo not given) | · | 3% | · | ·
COCCN(CCOC)Cc1c(O)ccc2c1O/C(=C\c1ccc(C)o1)C2=O | -1% | 1% | 25µM* | ·
CC(C)Cc1nc2cc(NS(=O)(=O)N(C)C)cc(C(=O)N3CCc4ccccc4C3)c2n1C | · | -1% | · | ·
Cc1ccc(-n2c(O)c(C=Nc3ccc4c(c3)OCO4)c3ccccc3c2=O)cc1C | -11% | ? | ? | ?
Cc1ccc(CNc2ncnc3sc(C(=O)N4CCC(N5CCCC(O)C5)CC4)c(C)c23)o1 (stereo not given) | · | 1% | · | ·
COc1ccc(Cc2n[nH]c(=S)n2NC(=O)Nc2ccc(Cl)c(Cl)c2)cc1 | 0% | 40µM* | 1% | 1%
Cc1c(C(=O)NCCC2CCCN2C)cnn1-c1nccc(-c2ccccc2F)n1 (stereo not given) | · | -1% | · | ·
CCC(C)NC(=O)CSc1nc2cc3c(cc2c(=O)n1Cc1ccc(C(=O)NCCc2ccc(OC)c(OC)c2)cc1)OCO3 (stereo not given) | -4% | 0% | · | 11µM*
O=C1c2ccc([N+](=O)[O-])cc2C(=O)N1c1ccc(Cl)cn1 | -4% | 4% | 2% | 0%
COc1ccc2nc3ccccc3nc2c1NC(=O)c1ccc(Cl)cc1 | -11% | ? | 11µM* | ?
Cc1cccc(C(=O)OC(C)C(=O)Nc2ccc(S(=O)(=O)N3CCCC3)cc2)c1O (stereo not given) | 2% | -1% | 2% | ·
Cc1cccnc1-c1cccc2c1OC(CNC(=O)C(=O)c1ccccc1)C2 (stereo not given) | · | 1% | · | ·
Cc1ccccc1NC(=S)NNc1ncc(C(F)(F)F)cc1Cl | 0% | 4% | 0% | -1%
O=[N+]([O-])c1cccc(-c2ccc(/C=N/NC(=S)Nc3cccc(F)c3)o2)c1 | 1% | 3% | 1% | 1%
O=C(NCCN1CCOCC1)c1ccc2c(c1)N(Cc1c(F)cccc1Cl)C(=O)c1ccccc1S2 | -9% | -1% | -7% | -3%
Cc1oc(-c2ccccc2NC(=O)c2cccnc2)nc1CNC(=O)C1CCCCCN1C (stereo not given) | · | 1% | · | ·
Cc1cc(C)cc(NC(=O)Cn2cc(C(=O)C3CCCCC3)c3ccccc32)c1 | ? | 17% | 7.1µM* | 3%
CCCCCCc1cc2cc(-c3nnc(-c4cc(OC)c(OC)c(OC)c4)o3)c(=O)oc2cc1O | ? | ? | ? | 4%
O=C(Oc1ccc(Cl)c2cccnc12)c1ccco1 | 11µM* | 4% | -7% | ?
SMILES | Vif-A3G inh | PINK1 expr mod | Vif-A3F inh | Epigenetic reg
CN(C)S(=O)(=O)c1cccc(N=C2NN=C(c3ccccc3)CS2)c1 | -2% | 32µM* | -9% | 2%
Cc1[nH]c2ccccc2c1/C=C/C(=O)c1ccccc1 | ? | 3% | 28µM* | ?
COc1ccc(-n2cc(C(=O)c3cc(Cl)ccc3O)cc(C#N)c2=O)cc1 | -15% | ? | -2% | 0%
COc1ccc(O)c(CN2CCC3(CC2)c2ccccc2[C@@H](NC(=O)c2cccc(F)c2)[C@@H]3OC)c1 | · | 0% | · | ·
Cc1cccc2cc3c(N)c(C(=O)Nc4ccc(N5CCOCC5)cc4)sc3nc12 | 13µM* | · | ? | ?
CC(C)(C)NC(=S)N/N=C\c1ccc(-c2ccc([N+](=O)[O-])cc2)o1 | 10µM* | 10% | 25µM* | 13µM*
CN(Cc1cc(Cl)cc(Cl)c1)[C@H]1C[C@H]2c3[nH]c4ccccc4c3CCN2C(=O)[C@H]1CO | -15% | 45µM* | -12% | ·

Screening data (PubChem BioAssay)
